Among all 330,000 compounds or so, about 5,800 (1.8%) were called active. Rule as the data show it: active = inhibition mostly above about 38% (no sharp cut-off); inactive = mostly below about 40%. What follows is part of a selection rich in actives, with near analogues and random picks from the rest.
Target: Orexin/Hypocretin receptor type 1 (Homo sapiens) (UniProt O43613)
Assay: blocks the human orexin 1 receptor (AID 485270);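 also: 0% = agonist challenge alone and 100% = reference antagonist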
Settings: OX1R-expressing cells, FRET antagonist read-out; at 6.6 µM; stronger effect = higher value

Sequence of Orexin/Hypocretin receptor type 1 (Homo sapiens) (O43613 whole entry, looked up): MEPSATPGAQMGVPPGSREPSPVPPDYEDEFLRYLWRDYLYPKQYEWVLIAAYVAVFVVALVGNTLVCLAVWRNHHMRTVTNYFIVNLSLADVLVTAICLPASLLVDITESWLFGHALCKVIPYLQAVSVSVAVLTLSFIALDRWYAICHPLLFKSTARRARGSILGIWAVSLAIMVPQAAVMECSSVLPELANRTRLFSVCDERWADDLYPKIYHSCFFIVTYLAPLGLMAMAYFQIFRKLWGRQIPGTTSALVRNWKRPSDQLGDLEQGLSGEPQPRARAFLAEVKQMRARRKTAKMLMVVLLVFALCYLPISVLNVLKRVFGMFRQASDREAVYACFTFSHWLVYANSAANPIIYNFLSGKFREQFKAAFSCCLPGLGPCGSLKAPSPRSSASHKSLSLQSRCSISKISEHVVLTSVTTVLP

inhibition, active:
O=C(Nc1ccccc1Cl)/C(Cl)=C(\Cl)S(=O)c1ccccc1 (stereo not drawn) 87.9%, Oc1ccc2ccccc2c1N=Nc1nccs1 99.3%, COc1ccc(N2CC(C(=O)NCCN3C(=O)S/C(=C\c4cccnc4)C3=O)CC2=O)c(OC)c1 (stereo not drawn) 153%, Cn1c(-c2ccco2)nc2cc3ccccc3cc21 68.2%, S=c1[nH]nc(-c2cc(-c3ccccc3)n[nH]2)n1/N=C/c1c2ccccc2cc2ccccc12 117%, NC(=S)N/N=C/c1ccc([N+](=O)[O-])cc1 50.9%, COc1ccc(C(=O)C(C)OC(=O)c2cccc(S(=O)(=O)Nc3c(C)n(C)n(-c4ccccc4)c3=O)c2)cc1 (stereo not drawn) 41.2%, CN1C(=O)/C(=C\c2cc(Br)cs2)c2ccccc21 63.8%, Cn1c(N)c(C(=O)COC(=O)c2ccc3ccccc3c2)c(=O)n(C)c1=O 44.9%, COc1cc(NC(=O)COC(=O)c2ccc([N+](=O)[O-])s2)cc(OC)c1OC 47.4%

inhibition, inactive:
CN(C)C(=O)CCc1ccc2c3c([nH]c2c1)[C@]1(C)[C@@H](C(=O)N2CCOCC2)C[C@H](CC(=O)NCCc2ccccn2)C(=O)N1CC3 8.14%, COc1ccccc1-c1nnc(-c2ccc(F)cc2)o1 4.73%, O=C(N[C@@H]1C/C=C\C[C@@H](CC(=O)N(CCO)Cc2ccccc2)C(=O)N[C@H](Cc2ccccc2)COC1=O)OCC1c2ccccc2-c2ccccc21 9.35%, COc1ccc([N+](=O)[O-])cc1NC(=O)CCc1ccccc1 28.9%, COc1ccccc1-n1c(-c2cc(-c3ccco3)[nH]n2)n[nH]c1=S 4.56%, COc1cccc(NC(=O)NCc2ccc(F)cc2)c1 -5.5%, Cc1cc(C(=O)OCC(=O)N2C(C)CCCC2C)c2ccccc2n1 (stereo not drawn) 10.9%, CC[C@]12c3[nH]c4ccc(Cl)cc4c3CCN1C(=O)[C@@H](CC(=O)NCCN1CCOCC1)C[C@@H]2C(=O)N1CCN(C(=O)C2CC2)CC1 3.88%, CSc1ccc(/C=N\NC(=O)CC(=O)NC(C)C)cc1 9.93%, Oc1ccc(N=Cc2sc3ccccc3c2Cl)cc1 36.6%, COc1ccc(CNC(=O)COC(=O)c2sccc2C)cc1OC 3.49%, COc1cccc(CNC(C)C(=O)Nc2ccc(S(=O)(=O)N3CCCC3)cc2)c1 (stereo not drawn) 2.03%, O=C(Nc1ccccc1F)c1ccc2c(c1)OCO2 0.6%, COc1ccc(-c2noc(CCC(=O)N3CCN(c4cccc(C)c4)CC3)n2)cc1 7.06%, CC(=O)c1ccc(NC(=O)C2CCCN2S(=O)(=O)c2cccs2)cc1 (stereo not drawn) 12%, COc1ccc(CCNC(=O)COC(=O)c2ncc(Cl)c(Cl)c2Cl)cc1OC 9.72%, CC(C)(C)OC(=O)C[C@H]1C/C=C\C[C@@H](CC(=O)N[C@H](CO)Cc2ccccc2)C(=O)NC[C@@H](c2ccccc2)OC1=O 8.19%, O=C(CSc1nc2ccccc2c(=O)n1-c1ccccc1F)N1CCOCC1 16.2%, COc1cc(S(=O)(=O)N2CCN(C(=O)C3CC3)CC2)ccc1NC(C)=O 10.5%, COc1ccc(N2CCN(c3ccc([N+](=O)[O-])cc3Cl)CC2)cc1 11.7%, CCn1c(SCC(=O)c2ccc(Cl)s2)nnc1-c1cccs1 26.9%, CCOC(=O)C1=C(C)NC(=O)N(C(C)=O)C1c1ccc(Cl)cc1 (stereo not drawn) 12.3%, COCCNC(=S)N/N=C/c1c(C)[nH]c2ccccc12 9.28%, COc1ccc(/C=C/C(=O)Nc2ccc(C34CC5CC(CC(O)(C5)C3)C4)cc2)cc1OC 18.9%, O=C(Nc1ccc(-n2cccn2)cc1)C1CCN(Cc2ccsc2)CC1 -0.73%, Cc1cccc(NS(=O)(=O)c2ccc(C)c(C(=O)NCc3cccnc3)c2)c1 6.94%, Fc1ccc2cnc(-c3ccccc3)cc2c1 1.78%, O=C1CCC[C@@H]2CC(N3CCCCC3)C[C@@H]3CCN1[C@H]23 (stereo partly drawn) 5.93%, Cc1cc(C)nc(N/N=C/c2c(C)oc3ccccc23)n1 24.7%, O=C(CN1C(=O)NC2(CCCCCC2)C1=O)Nc1ccc([N+](=O)[O-])cc1 11.2%, CCN(C[C@H]1N[C@@](CC)(C(=O)OC)[C@H]2C(=O)N(Cc3ccccc3)C(=O)[C@@H]12)S(=O)(=O)c1ccc(C(F)(F)F)cc1 5.19%, COc1ccc2[nH]c(=O)c(CN(CC3CCCO3)C(=O)Nc3ccccc3)cc2c1 (stereo not drawn) 5.34%, NCCN1CCN2C(=O)CN(C(=O)c3ccccc3)CC12 (stereo not drawn) 6.95%, COC(=O)C1=C(C)N(Cc2ccccc2)C(=NCCCOC(C)C)N[C@H]1c1ccccc1 10.8%, C[C@@H]1CN([C@@H](C)CO)C(=O)c2cc(NC(=O)C3CC3)ccc2O[C@H]1CN(C)C 1.14%, COc1ccc2sc(-c3ccc(S(C)(=O)=O)cc3)c(C#Cc3cncn3C)c2c1 6.52%, Cc1ccsc1C(=O)NNC(=O)COc1ccc(Br)cc1 3.22%, CC[C@]12c3[nH]c4ccc(Cl)cc4c3CCN1C(=O)[C@@H](CC(=O)NCCCOC)C[C@@H]2C(=O)N1CCN(C(=O)c2ccco2)CC1 1.35%, COc1ccccc1N(CC(=O)N1CCCCC1)S(=O)(=O)c1ccccc1 13.9%, COc1ccc(-c2cc(C(=O)N(C)Cc3ccccc3)c3ccccc3n2)cc1 1.22%, COC(=O)c1ccc(NC(=O)c2ccccc2NS(=O)(=O)c2ccccc2)cc1 27%, COCC(C)n1c(SCc2ccc(C(=O)OC)o2)nc2ccccc2c1=O (stereo not drawn) 29.3%, O=C(COC(=O)COc1cc(Cl)c(Cl)cc1Cl)NC1CC1 6.97%

Source: PubChem BioAssay AID485270 (The Scripps Research Institute Molecular Screening Center, 2010)
